SKN-1 inh: inhibitors of C. elegans SKN-1; C. elegans VP596 Pgst-4::GFP/RFP ratio, acrylamide-induced, 24 h; inhibition, % at 21.8 µM; 360,000 tested, 0.49% active; AID 624304;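 active = interference check ratio from 0.5 to 1.5 plus GFP to RFP signal ratio inhibition reaching or exceeding a fixed threshold, cut at about 30% in these data, passing the limit was not always enough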
SUMO Mot1 rescue: SUMOylation pathway inhibition by Mot1-301 growth rescue; S. cerevisiae Mot1-301 growth rescue, ATP luminescence, 38.5C; percent above DMSO median, 100 means doubled; growth rescue, % at 18.8 µM; 320,000 tested, 1% active;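 active = every valid replicate shows activation above 250% relative to neutral control wells; inactive = the rest, any valid replicate at or below 250%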
Efflux pump inh: antifungal efflux pump inhibition, Nile Red retention | S. cerevisiae Candida pump triplex | inhibition, % at 10 µM | AID 485275 | 330,000 tested, 0.44% active;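 active = plate passing quality check with inhibition over a set limit, or well fluorescence over plate mean plus 4 SD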;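 also: Nile Red retained in pooled yeast measured as flow cytometry median fluorescence; higher means more Nile Red kept so more efflux inhibition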
HGIII-sPLA2 inh: Inhibits HGIII-sPLA2 liposome hydrolysis, primary screen; inhibition, % at 12.2 µM; 370,000 tested, 0.56% active; Q9NZ20; QFRET BODIPY PC-A2 liposome hydrolysis, fluorescence; AID 743126;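 active = inhibition above mean plus 3 SD of compounds lying within the high and low control bounds, cut at about 19% in these data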
Target sequence (Q9NZ20 whole entry, looked up): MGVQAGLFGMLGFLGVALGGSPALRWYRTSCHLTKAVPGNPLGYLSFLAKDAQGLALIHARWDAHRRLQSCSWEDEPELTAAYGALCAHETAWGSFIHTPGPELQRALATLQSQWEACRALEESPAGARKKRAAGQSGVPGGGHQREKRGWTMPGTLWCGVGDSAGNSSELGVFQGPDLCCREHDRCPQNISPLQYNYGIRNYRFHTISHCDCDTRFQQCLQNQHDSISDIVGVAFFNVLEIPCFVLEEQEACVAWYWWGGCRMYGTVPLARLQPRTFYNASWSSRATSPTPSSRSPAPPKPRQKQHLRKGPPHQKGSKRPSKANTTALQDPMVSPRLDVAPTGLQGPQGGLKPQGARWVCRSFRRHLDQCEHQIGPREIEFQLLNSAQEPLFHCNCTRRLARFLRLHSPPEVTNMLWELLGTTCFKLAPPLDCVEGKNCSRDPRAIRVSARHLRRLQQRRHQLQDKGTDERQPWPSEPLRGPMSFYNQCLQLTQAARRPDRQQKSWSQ
sPLA2 confirm: human GIII-sPLA2 inhibition, confirmation | 2,000 tested, 34% active | inhibition, % at 12.2 µM | AID 743280 | recombinant hGIII-sPLA2, BODIPY PC-A2 QFRET fluorescence | shares compounds with HGIII-sPLA2 inh;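 active = mean inhibition across triplicates above the hit cutoff set in the earlier primary screen, cut at about 19% in these data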
BODIPY interf: optically interferes with 535nm fluorescence in sPLA2 counter-screen; shares compounds with HGIII-sPLA2 inh; BODIPY FL product fluorescence interference, QFRET; inhibition, % at 12.2 µM; 2,000 tested, 8.5% active; AID 743282;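 active = average inhibition above the solvent-only control mean plus 3 SD, cut at about 6% in these data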
535nm interf DR: 535nm optical interference dose response, HGIII-sPLA2 counter-screen; shares compounds with HGIII-sPLA2 inh; BODIPY FL product fluorescence interference, cell-free; IC50, µM; 240 tested, under 10 active; AID 743455;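 active = IC50 at or below 10 µM; inactive = IC50 above 10 µM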
Large screens that a line does not name were inactive (follow-up assays come after a bar, where shown). In the library only some 2.2% were active in any assay of this set; here they are far more common.

Cc1csc(NC(=O)c2ccccc2)n1	none
COc1cccc(-c2nc(-c3ccccc3)c3ccc(Cl)cc3n2)c1	HGIII-sPLA2 inh 20.4 (no result: SUMO Mot1 rescue, Efflux pump inh) | sPLA2 confirm inactive | BODIPY interf inactive
Cc1ccc2nc(NNC(=O)c3ccc4c(c3)OCCO4)sc2c1	HGIII-sPLA2 inh 25.0 | sPLA2 confirm 31.7 | BODIPY interf inactive | 535nm interf DR inactive
Cc1c(C#N)c(O)[nH]c(=O)c1N=Nc1ccc(Cl)c(C(=O)O)c1	none
Cc1cccc2sc(NNC(=O)c3ccc(S(=O)(=O)N4CC(C)CC(C)C4)cc3)nc12 (configuration not stated)	HGIII-sPLA2 inh 47 | sPLA2 confirm 47 | BODIPY interf inactive
COC(=O)C1CN(Cc2cn(CCC3OCCO3)nn2)CCS(=O)(=O)N1Cc1ccc(C)cc1 (configuration not stated)	none (no result: SKN-1 inh, SUMO Mot1 rescue, Efflux pump inh)
CC(C)CNC(=O)/C=C/c1cccs1	HGIII-sPLA2 inh 22 | sPLA2 confirm inactive | BODIPY interf inactive
CCOc1cccc(/C=N/NC(=S)Nc2cc(S(=O)(=O)N3CCOCC3)ccc2N2CCOCC2)c1O	HGIII-sPLA2 inh 23 | sPLA2 confirm 33 | BODIPY interf inactive
CCN(CC)CCOC(=O)c1ccc(NC(=O)CCCN2C(=O)/C(=C/c3cccs3)SC2=S)cc1	none
O=[N+]([O-])c1ccccc1N=Nc1ccc(O)cc1O	none (no result: SUMO Mot1 rescue, Efflux pump inh)
Cc1ccc(/C=N/n2c(COc3ccccc3)n[nH]c2=S)o1	HGIII-sPLA2 inh 20 | sPLA2 confirm 25 | BODIPY interf inactive
CCc1ccccc1NC(=O)CCS(=O)(=O)c1ccc(C)cc1	HGIII-sPLA2 inh 19.7 | sPLA2 confirm inactive | BODIPY interf inactive
CCc1ccc(NC(=O)NNC(=O)c2cc3ccccc3cc2O)cc1	HGIII-sPLA2 inh 27.1 | sPLA2 confirm inactive | BODIPY interf inactive
C[N+]1(CC2COC3(CCCCC3)O2)CCCC1 (configuration not stated)	HGIII-sPLA2 inh 24 | sPLA2 confirm inactive | BODIPY interf inactive
CN(C)[C@@H]1CCN(c2ccc3c(c2)O[C@H]2CCN(C2)S3(=O)=O)C1	none (no result: SKN-1 inh, SUMO Mot1 rescue, Efflux pump inh)
Cc1ccc(NC2CCCN(C(=O)CCC3=NNC(=O)CC3)C2)cc1C (configuration not stated)	none
CCC1(CC)Cc2ccccc2C(CC(=O)N2CCOCC2)=N1	HGIII-sPLA2 inh 20 | sPLA2 confirm inactive | BODIPY interf inactive
N#Cc1c(C(F)(F)F)cc(-c2ccco2)nc1SCc1ccccn1	HGIII-sPLA2 inh 20 | sPLA2 confirm inactive | BODIPY interf inactive
CCOc1ccc(NC(=O)NNC(=O)c2cc3ccccc3cc2O)cc1	none
CCOC(=O)c1ccc(NC(=O)CCCN2C(=O)NC3(CCCC3)C2=O)cc1	none
CC(C)CCNC(=S)Nc1ccccc1F	HGIII-sPLA2 inh 20 | sPLA2 confirm inactive | BODIPY interf inactive
C/C(=N\N=C\c1cccc(F)c1)c1nnn(-c2nonc2N)c1C	HGIII-sPLA2 inh 20.5 | sPLA2 confirm inactive | BODIPY interf inactive
O=C(Cc1cn(Cc2ccccc2)c2ccccc12)Nc1ccc(Nc2cccnc2)cc1	none (no result: SKN-1 inh, SUMO Mot1 rescue, Efflux pump inh)
Cc1cc(N2CCNC[C@H]2C)ccc1N1CCN(Cc2ccccc2)[C@@H](C)C1	none (no result: SKN-1 inh, SUMO Mot1 rescue, Efflux pump inh)
O=C(/C=C/c1cccs1)NC(=S)NNC(=O)Cc1cccs1	HGIII-sPLA2 inh 29 | sPLA2 confirm 39 | BODIPY interf inactive | 535nm interf DR inactive
Cc1cc2nc(-c3cccc(Cl)c3)c(CC(C)(C)C)n2c(C)c1Br	none (no result: SUMO Mot1 rescue, Efflux pump inh)
Cc1cc(=O)oc(C)c1C(=O)Nc1cccnc1Cl	none
COc1cccc(-n2c(N)c(C#N)c3ccc([N+](=O)[O-])cc3c2=O)c1	HGIII-sPLA2 inh 26 (no result: SKN-1 inh) | sPLA2 confirm inactive | BODIPY interf inactive
CN(C)C(=O)/C(=C/c1cn(-c2ccccc2)nc1-c1cccc([N+](=O)[O-])c1)NC(=O)c1ccccc1	none
Cc1ccc(NNC(=O)c2ccc(Cl)cc2)nn1	HGIII-sPLA2 inh 47.3 | sPLA2 confirm 72.9 | BODIPY interf 74.2
Cc1cccc(-n2ncc3c(=O)[nH]c(SCC(=O)NCCC4=CCCCC4)nc32)c1	none
Cc1sc2nc(CSC(C)C(=O)Nc3cc(S(C)(=O)=O)ccc3Cl)[nH]c(=O)c2c1C (configuration not stated)	none
O=C(NN=C1CCCC1)c1[nH]c2ccc(Br)cc2c1-c1ccccc1	none (no result: SKN-1 inh)
